# Data: PubChem BioAssay (NCATS)
# Values joined by “and” are separate entries in the source; they are usually repeats but may differ in a detail not shown here. Identical values can stand only once. Records with an inconclusive call do not appear. Where a call stands in place of a potency, no number is given. Some structures have more than one record in an assay (separate samples or runs), and their calls can disagree. Active and inactive are the calls of the source. Unless noted, the call rests on the fitted dose curve; in most records, active means well fitted curve in the direction sought with a large enough effect; inconclusive means small, poorly fitted or top-dose-only effect, or another doubt; inactive means no such curve, though single readings can be large; an effect the other way counts as inactive or inconclusive.
# Tests used:
# [1] = biological target: Cytochrome P450 3A4 (Homo sapiens) (UniProt P08684); experiment: qHTS Assay for Inhibitors and Substrates of Cytochrome P450 3A4 (AID 884); further: nearly all actives have a fitted effect of over 50% in size; further: potency means the concentration at half of the fitted maximal effect
# Cytochrome P450 3A4 (Homo sapiens), sequence (P08684 whole entry, looked up): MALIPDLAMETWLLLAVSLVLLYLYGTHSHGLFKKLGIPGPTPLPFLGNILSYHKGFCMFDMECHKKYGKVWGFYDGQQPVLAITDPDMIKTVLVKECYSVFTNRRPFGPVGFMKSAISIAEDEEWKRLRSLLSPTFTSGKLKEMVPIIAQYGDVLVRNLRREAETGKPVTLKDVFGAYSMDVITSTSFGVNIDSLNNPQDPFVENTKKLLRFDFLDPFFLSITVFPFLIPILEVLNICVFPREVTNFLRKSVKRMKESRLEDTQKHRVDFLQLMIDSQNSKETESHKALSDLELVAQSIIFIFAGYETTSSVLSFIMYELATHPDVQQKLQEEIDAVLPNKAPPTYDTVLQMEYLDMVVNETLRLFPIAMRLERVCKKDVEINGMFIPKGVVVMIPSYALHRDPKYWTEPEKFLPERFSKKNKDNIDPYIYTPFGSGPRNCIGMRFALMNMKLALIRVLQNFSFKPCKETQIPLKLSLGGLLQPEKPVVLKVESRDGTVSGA
# Procedure, shortened: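 20 nM human CYP3A4 with 25 uM Luciferin-PPXE (at KM) in 200 mM KPO4, preincubated 10 min with compound; NADPH regeneration started a 60 min RT reaction. Luciferin detected by luminescence, normalized to 57 uM ketoconazole as full inhibition.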
# [2] = Confirmation and Secondary Assay for Modulators of Hemoglobin Beta Chain Splicing at IVS2 654 locus (AID 910);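 further: HeLa cells stably carrying EGFP split by mutant beta-globin IVS2-654 intron; per-well total GFP intensity by laser scanning cytometry after 2-day treatment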;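 further: potency means the concentration at half of the fitted maximal effect; potency of activators that raise GFP signal by restoring correct splicing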
# Procedure, shortened: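 Readout: per-well total peak green fluorescence (488 nm ex, 500–520 nm em) from objects 5–250 µm, reflecting correct splicing of an EGFP-654 reporter. Compounds were applied for 2 days at 37 °C to overnight-plated HeLa EGFP-654 cells; controls were DMSO and 500 nM IVS2-654 PNA.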
# [3] = biological target: Cytochrome P450 2D6 (Homo sapiens) (UniProt P10635); experiment: qHTS Assay for Inhibitors and Substrates of Cytochrome P450 2D6 (AID 891); further: nearly all actives have a fitted effect of over 60% in size; further: potency means the concentration at half of the fitted maximal effect
# Cytochrome P450 2D6 (Homo sapiens), sequence (P10635 whole entry, looked up): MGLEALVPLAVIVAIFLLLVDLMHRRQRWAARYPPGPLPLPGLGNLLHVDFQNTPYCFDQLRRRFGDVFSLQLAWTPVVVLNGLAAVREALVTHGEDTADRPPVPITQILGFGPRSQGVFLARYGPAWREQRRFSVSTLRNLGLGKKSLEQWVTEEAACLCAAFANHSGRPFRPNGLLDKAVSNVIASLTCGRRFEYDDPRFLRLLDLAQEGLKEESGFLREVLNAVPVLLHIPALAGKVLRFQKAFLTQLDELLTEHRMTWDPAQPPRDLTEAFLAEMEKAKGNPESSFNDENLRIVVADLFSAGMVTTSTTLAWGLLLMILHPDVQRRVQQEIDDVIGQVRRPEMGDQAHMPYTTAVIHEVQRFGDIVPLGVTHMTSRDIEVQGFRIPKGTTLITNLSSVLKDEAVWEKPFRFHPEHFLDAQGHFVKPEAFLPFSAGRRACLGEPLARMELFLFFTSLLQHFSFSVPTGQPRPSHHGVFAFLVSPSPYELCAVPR
# Procedure, shortened: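 Human CYP2D6 (5 nM) with 30 uM Luciferin-ME EGE (at Km) in 100 mM KPO4, compound preincubated 10 min, then NADPH regeneration system for 60 min at room temperature. Luciferin read by luminescence; normalized to 1.43 uM quinidine.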
# [4] = biological target: Cytochrome P450 2C9 (Homo sapiens) (UniProt P11712); experiment: qHTS Assay for Inhibitors and Substrates of Cytochrome P450 2C9 (AID 883); further: nearly all actives have a fitted effect of over 60% in size; further: potency means the concentration at half of the fitted maximal effect
# Cytochrome P450 2C9 (Homo sapiens), sequence (P11712 whole entry, looked up): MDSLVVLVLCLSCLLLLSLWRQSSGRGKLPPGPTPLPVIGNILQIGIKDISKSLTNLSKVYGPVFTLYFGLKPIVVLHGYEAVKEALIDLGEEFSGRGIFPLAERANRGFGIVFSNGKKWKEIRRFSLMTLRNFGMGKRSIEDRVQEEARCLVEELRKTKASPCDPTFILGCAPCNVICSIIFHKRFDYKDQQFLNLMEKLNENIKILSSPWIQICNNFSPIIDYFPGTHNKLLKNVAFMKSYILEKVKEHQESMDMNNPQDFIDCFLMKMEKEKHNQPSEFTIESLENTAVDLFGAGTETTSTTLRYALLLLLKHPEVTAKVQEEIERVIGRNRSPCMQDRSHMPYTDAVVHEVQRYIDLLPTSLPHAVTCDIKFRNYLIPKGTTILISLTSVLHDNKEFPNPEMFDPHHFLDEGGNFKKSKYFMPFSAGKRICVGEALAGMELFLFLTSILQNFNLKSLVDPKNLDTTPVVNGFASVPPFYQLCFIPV
# Procedure, shortened: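 Inhibition of CYP2C9 is scored as loss of luminescence, with 57uM sulphaphenazole defining 100% inhibition. Substrate Luciferin-H is used at 100uM, equal to its KM; enzyme at 10nM in 25mM KPO4, 60 min at 37C with NADPH regeneration.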
# [5] = biological target: Guanine nucleotide-binding protein G(i) subunit alpha-1 (Homo sapiens) (UniProt P63096); experiment: qHTS Assay for Inhibitors of RGS12 GoLoco Motif Activity (Green Fluorophore) (AID 879);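 further: negative values mean loss of peptide binding seen as reduced polarization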
# Guanine nucleotide-binding protein G(i) subunit alpha-1 (Homo sapiens), sequence (P63096 whole entry, looked up): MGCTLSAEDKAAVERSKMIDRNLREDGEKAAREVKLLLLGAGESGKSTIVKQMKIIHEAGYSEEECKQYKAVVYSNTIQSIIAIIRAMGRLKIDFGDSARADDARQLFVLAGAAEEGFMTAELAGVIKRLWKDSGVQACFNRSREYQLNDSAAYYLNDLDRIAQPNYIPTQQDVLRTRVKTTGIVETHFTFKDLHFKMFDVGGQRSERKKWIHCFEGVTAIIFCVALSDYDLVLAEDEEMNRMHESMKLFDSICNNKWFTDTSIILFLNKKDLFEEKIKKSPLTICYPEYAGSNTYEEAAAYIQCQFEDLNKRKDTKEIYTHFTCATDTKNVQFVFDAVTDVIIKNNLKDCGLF
# Procedure, shortened: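 Fluorescence polarization assay: 50 nM Gαi1 with 10 nM FITC-labeled RGS12 GoLoco peptide in 10 mM Tris pH 7.5, 150 mM NaCl, 0.1 mM GDP, 0.05% NP40, 10 min at room temperature with compound.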
# [6] = qHTS Assay for Identification of Small Molecule Antagonists for NFkB Signaling Pathway (AID 895; active means well fitted inhibition curve with a large enough effect in the signal ratio, with a control signal flat, not every such curve was filed as active; the % refers to the signal ratio)
# Procedure, shortened: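 Beta-lactamase reporter read-out (460 and 530 nm emission ratio, 405 nm excitation, 2 hrs substrate loading RT) after 5 hr stimulation with 10 pM TNF alpha in compound-treated NFkB-bla ME-180 cells in low-serum medium.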
# [7] = biological target: Cytochrome P450 2C19 (Homo sapiens) (UniProt P33261); experiment: qHTS Assay for Inhibitors and Substrates of Cytochrome P450 2C19 (AID 899); further: nearly all actives have a fitted effect of over 60% in size; further: potency means the concentration at half of the fitted maximal effect
# Cytochrome P450 2C19 (Homo sapiens), sequence (P33261 whole entry, looked up): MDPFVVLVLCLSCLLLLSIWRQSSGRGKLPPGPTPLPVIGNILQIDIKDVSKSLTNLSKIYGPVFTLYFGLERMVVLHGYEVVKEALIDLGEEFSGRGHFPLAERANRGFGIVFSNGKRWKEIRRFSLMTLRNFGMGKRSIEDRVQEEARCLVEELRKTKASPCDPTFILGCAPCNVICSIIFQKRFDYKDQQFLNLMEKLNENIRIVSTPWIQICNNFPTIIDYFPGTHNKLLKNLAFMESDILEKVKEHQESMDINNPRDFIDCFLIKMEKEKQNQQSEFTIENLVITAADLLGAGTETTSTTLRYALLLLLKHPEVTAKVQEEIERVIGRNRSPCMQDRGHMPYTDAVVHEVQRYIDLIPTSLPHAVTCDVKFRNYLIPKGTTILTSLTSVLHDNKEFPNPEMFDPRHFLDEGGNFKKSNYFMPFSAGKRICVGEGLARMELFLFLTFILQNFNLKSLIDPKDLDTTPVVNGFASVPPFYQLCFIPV
# Procedure, shortened: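 5nM enzyme + 10uM Luciferin-H EGE (=KM), 50mM KPO4; cpd pin-transferred, 10 min 37C; NADPH regen, 60 min 37C; stopped w/ luciferin detection reagent, 20 min; luminescence. Normalized to 57uM ketoconazole (AC100).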
smiles,measurement,setting,value
Cc1cc2c(s1)Nc1ccccc1N=C2N1CCN(C)CC1,Potency,[1],inactive
same,Potency,[2],inactive
CCN(CCO)CCCC(C)Nc1ccnc2cc(Cl)ccc12 (centres undefined),Potency,[2],inactive
Cc1ncc([N+](=O)[O-])n1CC(C)O (centres undefined),Potency,[1],inactive
same,Potency,[2],inactive
Cc1cc(C2CCCCC2)n(O)c(=O)c1,Potency,[1],inactive
same,Potency,[2],inactive
O=C(O)c1cn(-c2ccc(F)cc2)c2cc(N3CCNCC3)c(F)cc2c1=O,Potency,[1],inactive
same,Potency,[2],inactive
O=C(NC(Cc1cc(=O)[nH]c2ccccc12)C(=O)O)c1ccc(Cl)cc1 (centres undefined),Potency,[1],inactive
same,Potency,[2],inactive
CCCOc1ccc2nc(NC(=O)OC)[nH]c2c1,Potency,[1],inactive
same,Potency,[2],inactive
CN1CCC(=C2c3ccccc3CCc3sccc32)CC1,Potency,[3],1.26 µM (active)
same,Potency,[2],inactive
S=c1nc[nH]c2nc[nH]c12,Potency,[1],inactive
same,Potency,[2],3.16 µM (active)
CCOC(=O)C1=C(O)C(=O)N(Cc2ccccc2)C1,Potency,[4],3.98 µM (active)
O=C(c1ccccc1)c1ccc2n1CCC2C(=O)O (centres undefined),Potency,[1],inactive
same,Potency,[2],inactive
O=c1oc2cc(O)ccc2s1,Potency,[1],inactive
same,Potency,[2],inactive
C[C@@H](N)C1CCC(C(=O)Nc2ccncc2)CC1 (some centres undefined),Potency,[1],15.8 µM (active)
Nc1nc(Cl)nc2c1ncn2[C@H]1C[C@H](O)[C@@H](CO)O1,Potency,[1],inactive
same,Potency,[2],inactive
NNc1nncc2ccccc12,outcome,[5],inactive
same,Potency,[6],inactive
same,Potency,[2],inactive
CN(C)CCc1c[nH]c2ccc(Cn3cncn3)cc12,Potency,[1],inactive
same,Potency,[2],inactive
Cc1cccc(CN2CCN(C(c3ccccc3)c3ccc(Cl)cc3)CC2)c1 (centres undefined),Potency,[2],inactive
O=C(O)c1cc(=O)c2c(OCC(O)COc3cccc4oc(C(=O)O)cc(=O)c34)cccc2o1,Potency,[1],inactive
same,Potency,[2],inactive
O=C(O)c1cccnc1Nc1cccc(C(F)(F)F)c1,outcome,[5],inactive
same,Potency,[3],inactive
same,Potency,[7],inactive
same,Potency,[2],inactive
O=C1c2ccccc2-c2n[nH]c3cccc1c23,Potency,[4],inactive
same,Potency,[1],3.98 µM (active)
same,Potency,[3],inactive and 398 nM (active)
same,Potency,[7],inactive
CC1Cc2ccccc2N1NC(=O)c1ccc(Cl)c(S(N)(=O)=O)c1 (centres undefined),Potency,[1],inactive
same,Potency,[2],inactive
Cc1cc2cc3c(C)cc(=O)oc3c(C)c2o1,Potency,[1],3.98 µM (active)
same,Potency,[2],inactive
O=c1ccc2ccc(O)c(O)c2o1,outcome,[5],inactive
same,Potency,[6],inactive
Nc1cc(C(Cl)=C(Cl)Cl)c(S(N)(=O)=O)cc1S(N)(=O)=O,Potency,[2],inactive
O=C(NCCO[N+](=O)[O-])c1cccnc1,Potency,[4],2 µM (active)
same,Potency,[7],3.98 µM (active)
Cc1c(OCC(F)(F)F)ccnc1CS(=O)c1nc2ccccc2[nH]1 (centres undefined),outcome,[5],inactive
same,Potency,[7],1.26 µM (active)
same,Potency,[2],inactive
Cc1cc(=O)oc2cc(O)ccc12,Potency,[4],inactive
